CatB mix inh = cathepsin B inhibitors from pooled compounds, primary screen, biochemical, compound mixtures, AMC fluorescence. P07858. Purified cathepsin B, AMC dipeptide fluorescence. inhibition, %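 (ten-compound pools at 5 µM per compound and 50 µM total)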. hit rate 0.06% among 62,000. AID 488, 2006; in the data active means inhibition above about 22%, passing the limit was not always enough;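 further: 0% = enzyme without compound and 100% = no enzyme blank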
WNV NS2B-NS3 inh = inhibitors of WNV NS2B-NS3 protease, primary screen, biochemical, fluorogenic substrate; fluorogenic substrate Ex360/Em465; stronger effect = lower value; z-score (test concentration not listed); hit rate 0.18% among 65,000; in the data active means z-score below about -3
CatS inh = inhibitors of human cathepsin S, biochemical, compound mixtures; inhibition, %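 (tested at 5 µM per compound within 10-compound mixtures)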; recombinant cathepsin S, AMC dipeptide fluorescence, pooled mixtures; P25774; hit rate 0.06% among 62,000; AID 501, 2006; in the data active means inhibition above about 32%, passing the limit was not always enough;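 further: 0% = enzyme without compound and 100% = blank without enzyme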
CatL inh = inhibitors of human cathepsin L, biochemical; hit rate 0.17% among 58,000; purified cathepsin L, fluorogenic substrate, fluorescence; AID 460, 2006; inhibition, %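 (tested at 10 µM)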; in the data active means inhibition above about 45%;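 further: 0% = enzyme with no compound and 100% = no enzyme blank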
CatB inh = human cathepsin B inhibitors, primary screen, biochemical, fluorogenic substrate; P07858; hit rate 0.1% among 63,000; inhibition, %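 (tested at 10 µM)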; purified cathepsin B, fluorescence; AID 453, 2006; in the data active means inhibition above about 21%;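 further: 0% = enzyme with no compound and 100% = no enzyme blank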
* = called active by the depositor; / = no result shown. An excerpt weighted towards active compounds, which were near 0.42% of everything screened.

SMILES	CatB mix inh	WNV NS2B-NS3 inh	CatS inh	CatL inh	CatB inh
CCn1nc(-c2ccccc2)nc2c(=O)n(C)c(=O)nc1-2	47	-0.24	/	85*	76*
O=C1c2ccccc2C(=O)N1Cc1nc2ccccc2c(=O)n1-c1ccc(Br)cn1	4	-0.0022	0	3	0
Cc1nonc1-c1nc(-c2nonc2N)n[nH]1	22*	-1.1	20	23	12
C=CCC1(CN2CCCCCC2=O)C(=O)NC(=O)NC1=O	/	-6.5*	/	12	-1
CCCSc1nc(O)c(CC)c(=O)n1C(C)CC (configuration not stated)	3	-1.2	-4	-5	-7
O=P1(Nc2ccc(F)cc2)COc2ccccc2OC1	-2	0.44	-7	-6	-2
Cc1cccc(-n2c(O)c(C=NCCCN3CCOCC3)c(=O)[nH]c2=O)c1C	5	-0.01	-4	4	4
Cc1cc([P+](=O)O)c(C)n1-c1ccc(Br)cc1	2	-0.53	-4	-5	-3
Cc1cccc(NC(=O)CSc2nnc([C@@H](N)Cc3c[nH]c4ccccc34)o2)c1C	1	-0.67	10	101*	1
O=S(=O)(c1ccc(Cl)cc1)N1CN2CCN(C2)C1	1	-4.8*	18	-6	2

Bioassay records as filed in PubChem.
